SMILES strings stand for the structures. Some results are limits rather than exact numbers.

The assay can be described thus: M. tuberculosis growth inhibition, dose response, 7H9 media, purified and synthesized compounds, set 6 (AID 504897). In kind it is functional.
With `COC(=O)c1ccc(CNc2c(N3CCCC3)c(=O)c2=O)cc1`, the IC90 was > 100 µM (active). Turning to `NC(=O)c1cnccn1`, the IC90 is > 100 µM (active).

`O=C(CSc1ccccn1)NC1CCCCC1`: the 90% effect concentration (IC90) is > 100 µM (active).

As to `Cc1[nH]c2ccccc2c1C(=O)COC(=O)c1ccc([N+](=O)[O-])s1`, the IC90 was > 67.8 µM (active). As for `CCCc1cc(C(N)=S)ccn1`, the IC90 is > 100 µM (active).

The values above are taken from ChEMBL document CHEMBL1201862, “PubChem BioAssay data set” (2004).
